# Hits are enriched below; roughly 3.2% of the tested compounds scored in any of these assays.
# ClpP mod: qHTS Assay for Activators of ClpP; AID 651965, 2013; ATP-dependent Clp protease proteolytic subunit (Bacillus subtilis (strain 168)), P80244; 340,000 compounds, 1.9% hits; Potency, µM (titrated, usually from 57.5 µM); purified B. subtilis ClpP, FRET peptide cleavage, 20 min; active means well fitted falling curve with a large enough effect; inconclusive means small, poorly fitted or top-dose-only effect; inactive means no such curve, though single readings can be large or run the other way; further: the source files actives as falling curves though it sought activators and does not explain the sign; nearly all actives have a fitted effect of over 65% in size
# Target sequence (P80244 whole entry, looked up): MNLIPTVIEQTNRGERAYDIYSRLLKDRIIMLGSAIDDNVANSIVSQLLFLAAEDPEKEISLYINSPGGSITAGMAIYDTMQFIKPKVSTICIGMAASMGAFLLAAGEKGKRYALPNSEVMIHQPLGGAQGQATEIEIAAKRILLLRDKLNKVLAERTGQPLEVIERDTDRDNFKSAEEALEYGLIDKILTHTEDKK
#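 Buffer: 100 mM Tris/HCl pH8, 100 mM KCl, 0.05% low protease BSA, 2.5% glycerol, 0.01% Tween-20. ClpP 10 microg/mL final; 20 min RT; delta FRET normalized to ADEP and DMSO controls.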
# GLP-1R inv ag: acts as inverse agonist at human GLP-1 receptor. AID 624417. Potency, µM (top dose mostly 38.3 µM), usual class: inhibitors. HEK293 GLP-1R CRE-luciferase, luminescence, 24 h; GLP-1R form is constitutively active. 410,000 compounds, 1.6% hits; further: nearly all actives have a fitted effect of over 55% in size
# Target sequence (P43220 whole entry, looked up): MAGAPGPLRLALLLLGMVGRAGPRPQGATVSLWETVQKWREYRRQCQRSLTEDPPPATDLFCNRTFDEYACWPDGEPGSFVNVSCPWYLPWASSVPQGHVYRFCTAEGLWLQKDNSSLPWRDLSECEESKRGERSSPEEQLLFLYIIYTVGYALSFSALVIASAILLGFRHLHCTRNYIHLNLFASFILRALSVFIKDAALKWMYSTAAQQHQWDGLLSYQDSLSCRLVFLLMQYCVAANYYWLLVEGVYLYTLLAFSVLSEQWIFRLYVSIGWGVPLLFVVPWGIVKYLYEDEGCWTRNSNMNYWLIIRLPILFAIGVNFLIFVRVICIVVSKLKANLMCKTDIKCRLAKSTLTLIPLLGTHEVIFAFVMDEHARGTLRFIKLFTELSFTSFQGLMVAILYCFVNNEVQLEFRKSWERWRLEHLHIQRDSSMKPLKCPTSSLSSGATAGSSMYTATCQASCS
#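 Constitutively active GLP-1R drives a cAMP-responsive luciferase in stably transfected HEK293 cells; test compounds are added after overnight (12 h) attachment and left 24 hr, and signal loss in luminescence marks inhibition.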
# GLP-1R agonist: activates the human GLP-1 receptor. P43220. HEK293 GLP-1R CRE-luciferase, luminescence, 4-6 h; cells express a hypersensitive GLP-1R form. Potency, µM (series often up to 45.6 µM), usual class: activators. 380,000 compounds, 0.007% hits
# HEK293 tox: cytotoxic in the GLP-1 receptor inverse agonist counter-screen. 410,000 compounds, 0.13% hits. Potency, µM (series often up to 38.3 µM), actives largely listed as inhibitors. HEK293 cAMP-luciferase reporter cells, luminescence, 24 h;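 further: loss of luciferase light is scored as toxicity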
#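 A 23 nL compound transfer followed 12 hours of cell culture at 37 deg C; exposure then lasted 24 hr. Luciferase assay detection reagent was dispensed and plates read for luminescence after a 12 min room-temperature wait.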
# A number is an active result; 0 = inactive; ? = inconclusive; - = not tested or not shown. Unless noted, the call rests on the fitted dose curve; in most records, active means well fitted curve in the direction sought with a large enough effect; inconclusive means small, poorly fitted or top-dose-only effect, or another doubt; inactive means no such curve, though single readings can be large; an effect the other way counts as inactive or inconclusive.
SMILES,ClpP mod,GLP-1R inv ag,GLP-1R agonist,HEK293 tox
CC(C)c1nc(N2CCCC2)c(C#N)c2c1CCCC2,28µM,?,0,0
CCOC(=O)c1cnc(-n2nc(C)cc2C)nc1Nc1ccc(N(C)C)cc1,0,1.58µM,0,1.12µM
CCc1[nH]c(=O)c(C#N)c2c1COC(C)(C)C2,25.1µM,0,0,0
CNC(=S)N/N=C/c1c2ccccc2c(Cl)c2ccccc12,-,7.9µM,0,3.5µM
CCOc1cc(NC(C)=O)ccc1C(=O)OC,-,-,0,-
Cc1c(NC(=O)CSc2nc(N)cc(N)n2)c(=O)n(-c2ccccc2)n1C,28µM,0,0,0
COc1ccc(-n2nc(C(=O)Nc3ccc(Cl)cn3)c3c4ccccc4n(C)c3c2=O)cc1,0,0,-,0
Cc1ccc(-n2c(Cl)c(Cl)nc(Cl)c2=O)cc1,0,?,0,2.8µM
Cc1ccc(OCC(=O)N(Cc2sccc2C)C2CCS(=O)(=O)C2)cc1 (centres undefined),0,0,-,0
CCOc1ccc(CN2CCNC(=O)C2CC(=O)NCc2cc(C)n(C)n2)cc1 (centres undefined),0,0,0,0
CCN(Cc1ccccc1)S(=O)(=O)c1ccc(C(=O)N(CCCN(C)C)c2nc3ccc(F)cc3s2)cc1,0,5.6µM,0,?
COc1ccc(-c2cc3ccccc3oc2=O)cc1NC(=O)c1ccc(Br)o1,0,0,0,0
CCN(CC)c1ccc(/C=N/NC(=O)Cc2cccs2)cc1,28µM,0,0,0
C=CCNc1nc(N2CCCCC2)c(C#N)c2c1CN(Cc1ccccc1)CC2,28.2µM,?,0,0
CC(C)(CO)NCC(O)COc1ccc2c(c1)CCC2 (centres undefined),0,?,0,0
COc1ccc(-n2cc(C(=O)Oc3cc(C)cc(C)c3)c3ccccc3c2=O)cc1,0,0,-,0
C=C1C(=O)[C@]23C[C@H]1CCC2[C@]1(C)C(=O)CC[C@@](C)(C(=O)O)C1C[C@@H]3O (some centres undefined),0,?,0,0
CCCCCCCCCC[n+]1cccc(Br)c1,0,-,-,-
CSc1n[nH]c2nc3c(c(=O)n12)C1(CCCC1)Cc1ccccc1-3,28.2µM,0,0,0
COc1ccc(S[C@@H](CCN2CC[C@H](C)CCC2=O)c2ccccc2)cc1,0,10µM,0,0
CCCCSCCCNC(=O)c1cn(C)c2ccc(S(=O)(=O)N3CCCCCC3)cc2c1=O,0,0,-,0
CCOc1cccc(CN2CCC(n3nccc3NC(=O)CCCc3ccccc3)CC2)c1,0,10µM,0,0
COc1cccc(N2CCN(C(=O)c3ccc(NC(=O)c4nsc5ccccc45)cc3)CC2)c1,0,8.9µM,-,0
COc1ccc(S(=O)(=O)N(C)c2ccc(C(=O)N3CCCCC3)cc2)cc1,0,0,0,0
Cc1ccc(C)c(OCC(=O)Nc2ccc3c(c2)OCO3)c1C,0,7.94µM,0,?
SMILES,ClpP mod,GLP-1R inv ag,GLP-1R agonist,HEK293 tox
Cc1cc(C)n2nc(C(=O)NCc3ccccc3)cc2n1,25µM,0,0,0
Cn1c(=O)c2c(-c3ccccc3)n(-c3ccccc3O)cc2n(C)c1=O,28µM,0,0,0
COc1ccc(Br)cc1CNC(=O)c1ccc2nc(C(C)C)oc2c1,0,0,-,0
CCOC(=O)c1ccc(-c2cccc(-c3cc(=O)oc4cc(OC)cc(OC)c34)c2)cc1,20µM,0,0,0
CCOc1ccccc1NC(=O)COC(=O)c1cc(C(=O)OC)cc([N+](=O)[O-])c1,0,0,0,0
COc1ccccc1CNc1cc(-c2ccccc2)ccc1OC,25µM,?,0,0
Cc1csc2nc(-c3cccc(NC(=O)c4ccc(S(N)(=O)=O)cc4)c3)cn12,0,?,0,0
Cc1ccc(NS(=O)(=O)c2cc(-c3cnc(C4CC4)o3)ccc2C)cc1Cl,0,?,-,?
CCN(CC)CCNC(=O)CSc1nc2nc(C)c(Cc3ccccc3)c(C)n2n1,0,0,-,0
CSc1cccc(NC(=O)c2cc(S(=O)(=O)N3CCCCC3)c[nH]2)c1,0,0,0,0
COc1ccc(-c2cn3nc(N4CCCC(C(=O)Nc5cc(C)ccc5C)C4)sc3n2)cc1 (centres undefined),0,0,-,0
O=C1Nc2ccccc2C(=O)N2CCCCC12 (centres undefined),0,0,0,0
Cc1cccc(-c2nc(CCNC(=O)COc3ccccc3)cs2)c1,0,0,-,0
Cc1ccc(Cl)cc1N1CCN(C(=O)c2cnn(C)c2C2CCN(C(=O)OC(C)(C)C)CC2)CC1,0,10µM,-,0
CCOC(=O)c1c(C)[nH]c(C(=O)OCC(=O)Nc2sccc2C(N)=O)c1C,0,11.2µM,0,?
Cc1ccc2oc(C(=O)Nc3ccc(S(=O)(=O)N(C)c4ccccc4)cc3)cc(=O)c2c1,0,0,-,0
CC(=O)N1CCCc2cc(S(=O)(=O)N(Cc3ccccc3)C(C)C)ccc21,0,?,-,0
CCOc1ccc(N2CC(C(=O)Nc3ccc(S(=O)(=O)N4CCCC4)cc3)CC2=O)cc1 (centres undefined),-,0,0,0
Cc1ccc2nc(NC(=O)c3cc(=O)c4cc(Cl)ccc4o3)sc2c1,0,0,-,0
CC(C)Cc1nc(C(N)=O)c2[nH]c(=O)n(-c3ccc(F)cc3)c2n1,0,0,0,0
COc1cc(CNCCO)ccc1OCCc1ccccc1,-,1µM,0,0
CCc1nc(SCC(=O)N2CCc3cc(OC)c(OC)cc3C2)c(C#N)cc1C,32µM,0,0,0
COc1cc2cc(CN(Cc3cccs3)C(=S)Nc3ccccc3)c(=O)[nH]c2cc1OC,10µM,0,0,0
Cc1nc(N2CCCC2)ncc1C(=O)NCc1cccc(Cl)c1,?,0,-,0
COc1ccc(C(=O)CSc2nnc(CNc3ccc(C)cc3C)n2Cc2ccco2)cc1,0,0,0,0
SMILES,ClpP mod,GLP-1R inv ag,GLP-1R agonist,HEK293 tox
CC1(C)CCC(c2ccc(Cl)cc2)=C(CN2CCN(c3ccc(C(=O)NS(=O)(=O)c4ccc(N[C@H](CCN5CCOCC5)CSc5ccccc5)c(S(=O)(=O)C(F)(F)F)c4)cc3)CC2)C1,0,-,-,-
Cc1cccc(N2CCN(c3nc4ccccc4c(=O)n3-c3ccc(Cl)cc3)CC2)c1C,18µM,0,-,0
CCOc1ccc(NC(=O)N2CCC(CN3CCc4ccccc4C3)CC2)cc1,0,0,-,0
CCOC(=O)c1sc2nc(N3CCOCC3)c3c(c2c1N)CCN(Cc1ccccc1)C3,25µM,0,0,0
Cc1ccc(-n2c(SCC(=O)N3CCc4ccccc43)nc3c([nH]c4ccccc43)c2=O)cc1,0,0,0,0
COc1ccc(NC(=O)C(=O)NCC(c2cccnc2)N2CCc3ccccc3C2)cc1 (centres undefined),0,?,-,0
COc1ccc(CN2CCc3c(c(=O)n4ncc(C(=O)N5CCN(c6ccccc6OC)CC5)c4n3C)C2)cc1,0,0,-,0
CC(C(=O)Nc1cc(Cl)cc(Cl)c1)N1CCCC1 (centres undefined),0,13µM,0,0
